RAD52 anneal inh: inhibitors of human RAD52 DNA annealing; P43351; recombinant RAD52 DNA annealing, FRET fluorescence; inhibition, % at 18.7 µM; hit rate 0.46% among 360,000;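 active = every replicate showing at least 50% inhibition; inconclusive = mean inhibition at least 50% but not in every replicate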
Target sequence (P43351 whole entry, looked up): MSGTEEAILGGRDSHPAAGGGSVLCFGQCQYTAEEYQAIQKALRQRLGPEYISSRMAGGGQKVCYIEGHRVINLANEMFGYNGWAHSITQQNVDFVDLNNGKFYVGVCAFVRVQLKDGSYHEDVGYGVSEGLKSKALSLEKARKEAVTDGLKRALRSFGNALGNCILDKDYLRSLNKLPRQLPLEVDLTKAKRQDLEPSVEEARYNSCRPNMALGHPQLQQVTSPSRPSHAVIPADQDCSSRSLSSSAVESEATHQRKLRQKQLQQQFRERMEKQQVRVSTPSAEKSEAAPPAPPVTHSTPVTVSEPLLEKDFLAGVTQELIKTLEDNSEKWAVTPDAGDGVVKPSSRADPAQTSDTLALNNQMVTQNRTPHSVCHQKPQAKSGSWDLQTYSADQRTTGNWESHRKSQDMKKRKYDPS
UBC13 polyUb: human UBC13 polyubiquitination inhibition; UBC13 polyubiquitin chain formation, TR-FRET; inhibition, % at 20 µM; hit rate 0.47% among 330,000; in the data active = inhibition above about 45%, passing the limit was not always enough; inconclusive = no clear call, values can overlap the other calls
Target sequence (P61088 whole entry, looked up): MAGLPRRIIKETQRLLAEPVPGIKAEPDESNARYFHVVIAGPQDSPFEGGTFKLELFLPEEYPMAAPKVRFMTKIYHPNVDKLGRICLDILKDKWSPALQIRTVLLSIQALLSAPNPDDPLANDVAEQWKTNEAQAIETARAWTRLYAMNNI
RAD54 branch: RAD54 (human) branch migration inhibition; inhibition, % at 10.4 µM; hit rate 0.14% among 360,000; Q92698; AID 602329; RAD54 Holliday junction branch migration, FAM/BHQ fluorescence;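 active = mean normalized replicate activity at least 40 and at least half of replicates scoring 40 or more; inconclusive = only one of the two criteria met; inactive = mean below 40 and under half of replicates reaching 40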;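 also: 0% = median of neutral control wells and 100% = median of positive control wells; inhibitors cause a drop in the FAM fluorescence signal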
PREPL inhibitor: inhibitors of human prolyl oligopeptidase-like enzyme PREPL. Q4J6C6. recombinant PREPL, fluorescence polarization activity-based probe. inhibition, % at 5.96 µM. hit rate 0.68% among 320,000; in the data active = inhibition above about 43%;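 also: 0% = enzyme with DMSO and 100% = wells lacking enzyme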
beta cell repl: MIN6 beta-cell proliferation induction; MIN6 cells proliferation, ATPlite luminescence, 48 h; cells starved in 0.2% serum; 100% = growth in 10% serum; proliferation, % at 10 µM; hit rate 0.29% among 330,000; AID 2380;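 active = compounds whose signal lies at least 3.5 SD above the mean of all wells on their plate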;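 also: 0% = DMSO-treated cells in low-serum medium and 100% = 10% serum control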
FID counter: displaces DNA intercalator in HCV helicase counter-screen; DNA fluorescent intercalator displacement, fluorescence; inhibition, % at 7.9 µM; hit rate 0.17% among 290,000; in the data active = inhibition above about 37%;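 also: 0% = vehicle and 100% = reference compound; higher means more ethidium bromide displaced from hairpin DNA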
DNA binding: binds DNA, flagging false Rad54 inhibitor hits; AC50, µM (titrated, usually from 35 µM), for inactives: at the highest dose activity change, negative = DNA binding; AID 651673; Acridine orange-DNA displacement, fluorescence polarization, 20 min; shares compounds with RAD54 branch; hit rate 8% among 460;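 active = signal drop giving an AC50 within twice the top valid tested concentration of each sample, actives reach about 35 µM in these data; inactive = activity opposite to expected, plus the rest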;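 also: polarization loss reports compound binding to salmon sperm DNA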
DNA binder FP: binds DNA, flagging false RAD52 inhibitor hits; shares compounds with RAD52 anneal inh; hit rate 8% among 1,000; AC50, µM; Salmon sperm DNA/acridine orange FP displacement, DNA binding;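 active = fitted half-maximal concentration for signal loss at or below twice the highest dose tested, in every separate run, actives reach about 64 µM in these data; inconclusive = runs disagree, or flat partial signal loss, or poor fit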
The depositor's hits bear a star; i = inactive; ? = inconclusive; . = no result given; ! = a repeat was not active. A selection: hits, their analogues and other compounds. The true share with any hit is near 1.3%.

SMILES	RAD52 anneal inh	UBC13 polyUb	RAD54 branch	PREPL inhibitor	beta cell repl	FID counter	DNA binder FP	others
O=C(NC1CN2CCC1CC2)c1cc(Cl)c([N+](=O)[O-])c2nc[nH]c12 (stereo unspecified)	.	-14.3	56.1*	13.8	-1.5	22.2	.	DNA binding=-11.7%
Cc1[nH]c2c(C(F)(F)F)cccc2c1CCN	.	5.1	.	-17.1	-1.9	10.0	.
N#Cc1cccc(-c2ccc([C@H]3[C@H]4CN(C(=O)Cc5ccccc5)CCCCN4[C@H]3CO)cc2)c1	-22.0	.	0.0	.	.	.	.
CN1CCC(n2nccc2N)CC1	.	-0.1	10.2	6.1	0.0	4.3	.
Cn1cc[n+](C)c1P(=S)(c1ccccc1)c1ccccc1	-10.7	4.3	8.5	5.0	0.4	3.1	.
COc1ccc(CC2=NCCc3cc(OC)c(OC)cc32)cc1OC	57.0*	.	42.0	.	.	.	i
O=C(O)[C@H]1[C@H](CO)[C@H]2Cn3c(ccc(-c4ccc(F)cc4)c3=O)[C@@H]1N2CC1CCCC1	-4.1	.	.	.	.	.	.
O=C1NC(=O)C2(CCCc3ccc(N(CCCl)CCCl)cc32)N1 (stereo unspecified)	1.8	.	0.8	.	.	.	.
CC=Cc1ccc2n(c1=O)C[C@H]1[C@H](CO)[C@@H](C(=O)OC)[C@@H]2N1CC1CCOCC1 (mixture of isomers)	-7.6	.	-1.5	.	.	.	.
CN1CCN(c2ccc(Cl)cc2N)CC1	1.3	-8.4	.	-6.5	0.7	12.3	.
NC(Cc1ccc(F)cc1)c1csc(Nc2ncccn2)n1 (stereo unspecified)	-11.5	.	0.3	.	.	.	.
COC(=O)[C@@H]1[C@@H](CO)[C@@H]2Cn3c(ccc(-c4cccc(OC)c4)c3=O)[C@H]1N2CC1CC1	-6.9	.	-3.0	.	.	.	.
Cc1ccc2c(C)c3ccc4ccccc4c3c[n+]2c1	93.5*	.	.	.	.	.	13.5µM*
Nc1ccc(CC(N)c2csc(Nc3ncccn3)n2)cc1 (stereo unspecified)	86.8*	.	18.6	.	.	.	i
Cc1c(P(=S)(c2ccccc2)c2ccccc2)[n+]2ccccc2n1C	97.2*!	.	17.8	.	.	10.2	i
Cc1ccc(-c2nc(N(C)C3CCN(C)CC3)c3ccccc3n2)cc1	.	15.4	96.5*	4.8	-4.3	68.8*	.	DNA binding=-21.7%
CC(Cc1ccccc1)NCC(=O)Nc1cc(N(C)C)nc2ccccc12 (stereo unspecified)	10.8	0.4	?	-12.5	-5.0	28.9	.	DNA binding=-1.9%
COc1ccc(-c2ccc([C@H]3[C@@H](CO)N4CCCCN(C(=O)Cc5ccccc5)C[C@@H]34)cc2)cc1	-40.8	.	9.5	.	.	.	.
NC(N)=Nc1ccc2[nH]c3c(c2c1)C[C@@]1(O)[C@H]2Cc4ccc(O)c5c4[C@@]1(CCN2CC1CC1)C3O5 (stereo partly specified)	52.8*	30.1	34.6	13.6	0.4	.	i
COc1cc2c(cc1OC)-c1c(OC)c(OC)cc3c1[C@H](C2)N(C)CC3	75.6*	-169.4	91.1*	19.0	-5.0	9.1	i
CC(Cc1ccccc1)NCc1ccccc1O (stereo unspecified)	-9.0	-0.3	-3.4	1.4	4.0	6.4	.
COC(=O)[C@H]1[C@H](CO)[C@H]2Cn3c(ccc(-c4ccccc4)c3=O)[C@@H]1N2CCc1ccccc1	-0.2	.	-5.0	.	.	.	.
CN1CCN(c2ccc(N)cc2Cl)CC1	85.3*	-4.9	.	15.9	-1.7	-5.2	39µM*
COc1cc2c(ccc3c4cc(OC)c(OC)cc4c[n+](C)c23)cc1O	97.5*	.	.	.	.	.	20.9µM*
Nc1ccnn1C1CCNCC1	.	7.8	93.1*	-8.0	0.6	11.5	.	DNA binding=2.8%
SMILES	RAD52 anneal inh	UBC13 polyUb	RAD54 branch	PREPL inhibitor	beta cell repl	FID counter	DNA binder FP	others
O=C(O)[C@@H]1[C@@H](CO)[C@@H]2Cn3c(ccc(-c4cncnc4)c3=O)[C@H]1N2C(=O)NC1CCCC1	-2.0	.	-1.8	.	.	.	.
Nc1ccc(C2(c3ccc(N)cc3)CN3CCC2CC3)cc1	.	1.2	96.2*	37.4	-2.4	1.8	.	DNA binding=-0.3%
Cc1[nH]c2ccc(O)cc2c1CCN	80.9*	18.7	2.4	20.1	-0.2	.	i
CCNCCNc1ccc([N+](=O)[O-])c2cccnc12	5.9	-67.7	55.9*	10.1	-1.1	16.2	.	DNA binding=-21.5%
CN1CCC(N(C)c2ncnc3ccc(Br)cc23)CC1	.	.	10.5	.	.	3.7	.
CCN(CCCl)c1cc(CN(C)C)cc(NC(=O)c2ccc(C(=O)Nc3cc(CN(C)C)cc(N(CC)CCCl)c3)cc2)c1	105.0*	.	.	.	.	.	?
O=C(Cc1ccncc1)N1CCCCN2[C@H](CO)[C@H](c3ccc(C#Cc4ccccc4F)cc3)[C@H]2C1	-151.5	.	0.2	.	.	.	.
NC1(C(=O)O)CCCc2ccc(N(CCCl)CCCl)cc21 (stereo unspecified)	61.3*	.	2.8	.	.	.	i
O=C(O)[C@H]1[C@H](CO)[C@H]2Cn3c(ccc(C4=CCCC4)c3=O)[C@@H]1N2C(=O)Cc1ccccn1	-20.1	.	3.6	.	.	.	.
COC(=O)[C@@H]1[C@@H](CO)[C@@H]2Cn3c(ccc(-c4cccnc4)c3=O)[C@H]1N2S(=O)(=O)c1ccccc1F	-0.6	.	0.9	.	.	.	.

Screens as filed in PubChem BioAssay.
